The values below come from PubChem BioAssay AID588758 (Vanderbilt Specialized Chemistry Center, 2011).

The nature of this test: off-target binding across receptor and transporter panel, profiling panel, selectivity assay for M4 PAM project, biochemical, Ricerca panel, percent inhibition (AID 588758). The note with it: Ricerca radioligand binding panel, % inhibition, at 10 µM, stronger effect = higher value.

Active and inactive are the calls of the source.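 The calls were made as follows: active = compound cutting binding or function at one or more panel targets by over half; inactive = the rest.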

Turning to `Cc1nc2sc(C(=O)NCc3ccncc3)c(N)c2c(C)c1Cl`, the inhibition (usually the relative decrease from the control value, in per cent) was 79% (active). The molecule further came in with an inhibition (GABA-A flunitrazepam site binding) of 64%. This molecule had an inhibition (measured here: 5-HT2B receptor binding) of 74%. Under “measured here: 5-HT3 receptor binding”, this molecule returned an inhibition of 35%. The inhibition (measured here: Adenosine A3 binding) is 40%. This molecule displayed an inhibition (measured here: Adrenergic beta2 binding) of 36%. The same molecule registered an inhibition (measured here: GABA-B 1A binding) of 25%. This molecule gave an inhibition (measured here: Muscarinic M1 binding) of 9%. Besides, the inhibition (measured here: Muscarinic M2 binding) came to 10%. Further, where the note is “measured here: Muscarinic M3 binding”, the inhibition was determined as 14%. The inhibition (measured here: Norepinephrine transporter binding) turned out to be 35%. Moreover, for the setting “measured here: Serotonin transporter binding”, the inhibition turned out to be 3%. For the same molecule, the inhibition (measured here: hERG channel binding) was determined as 12%.
